Assay results published in the supplement of paper PMC3334620.
Over roughly 33,000 sequences, “E-score (-0.5 to 0.5)” has its median near -0.035; the highest 2% begin near 0.34. The list comes from a sample in which the highest values are over-represented; it also holds similar and randomly drawn sequences.

Target: T1, Mot3 (UniProt P54785)
T1 sequence: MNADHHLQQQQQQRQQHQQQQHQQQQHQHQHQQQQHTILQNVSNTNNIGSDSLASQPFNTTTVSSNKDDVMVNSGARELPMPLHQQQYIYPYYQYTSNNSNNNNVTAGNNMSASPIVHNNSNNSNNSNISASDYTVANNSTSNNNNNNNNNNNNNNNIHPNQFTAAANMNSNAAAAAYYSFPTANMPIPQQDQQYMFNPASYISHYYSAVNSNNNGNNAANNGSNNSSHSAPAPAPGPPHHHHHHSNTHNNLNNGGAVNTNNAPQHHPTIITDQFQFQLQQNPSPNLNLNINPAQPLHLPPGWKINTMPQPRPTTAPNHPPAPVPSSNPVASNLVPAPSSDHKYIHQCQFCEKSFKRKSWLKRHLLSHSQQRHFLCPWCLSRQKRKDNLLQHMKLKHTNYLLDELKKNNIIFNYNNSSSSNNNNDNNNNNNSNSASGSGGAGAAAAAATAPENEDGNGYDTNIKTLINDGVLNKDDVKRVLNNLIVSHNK
Assay: PBM E-score (8-mer binding enrichment) (E-score (-0.5 to 0.5)); higher = stronger / more preferred TF binding
Conditions: protein concentration: 200 nM; construct: GST-full length
How it was run: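 Detection of bound protein used fluorescent anti-GST, with scans normalised by masliner. The proteins were GST-tagged yeast transcription factors applied at about 100-200 nM to universal all-10-mer Agilent arrays made double-stranded by primer extension. Each ungapped eight-base word, pooled with its reverse complement, was scored with an E-score from the Universal PBM Analysis Suite.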

| Sequence | PBM E-score |
| --- | --- |
| ATGGAAAT | 0.0932 |
| CCATGTAA | 0.411 |
| ATGAACCG | 0.0149 |
| AAGTTAAA | 0.219 |
| TATACGCA | 0.272 |
| AGAGTTCC | -0.135 |
| ACTAGCAG | 0.109 |
| AGGCACAT | 0.49 |
| GAGGCACA | 0.47 |
| AGTGCCGC | -0.373 |
| ACAGGAAT | 0.107 |
| TGGAACAA | 0.136 |
| CGGGCACG | 0.263 |
| ACGAACAG | -0.0228 |
| ACGCTTCT | -0.0128 |
| ACAGGCAT | 0.409 |
| CCGGTGCG | -0.0852 |
| ACGTTCCG | -0.144 |
| AATAACAG | 0.254 |
| ATTGGCAC | -0.068 |
| TGGAACCA | -0.133 |
| GTAGGAAC | 0.457 |
| GCAAGGCA | 0.469 |
| TACAGGCA | 0.484 |

| Sequence | PBM E-score |
| --- | --- |
| ATGCCTTA | 0.342 |
| TGTAAACA | 0.387 |
| GACATGAC | 0.175 |
| AAAGGCTC | 0.354 |
| CAGAAAAG | -0.0566 |
| TATACACA | 0.364 |
| GGTAGGGA | -0.104 |
| ACATGCCC | 0.21 |
| TCAGGTAA | 0.324 |
| AGGCCTCC | -0.166 |
| AGGCAAAG | 0.472 |
| ACCAGTAA | 0.016 |
| CCTCTTAC | -0.0603 |
| AGGCAAGC | 0.489 |
| GAGGTAAA | 0.0852 |
| TCGCGTAA | 0.374 |
| ACGCACGG | 0.0438 |
| CACGTGTC | 0.183 |
| AAATACCC | -0.0215 |
| CACATACA | 0.239 |
| CTTAACAC | 0.333 |
| ACAGCCCA | -0.0365 |
| AGGTTGAG | 0.0336 |
| AGCAGTCA | 0.0249 |

| Sequence | PBM E-score |
| --- | --- |
| CCGCTAAC | -0.0566 |
| CGTTGAGA | -0.183 |
| ACAGTTCT | -0.132 |
| AACCTTCA | 0.215 |
| GTATTCCA | 0.0481 |
| ATAAAGGC | 0.186 |
| CTGTCTCA | -0.258 |
| GACGATCC | -0.0936 |
| CCGCAAAC | -0.0792 |
| CTGTTAAA | 0.238 |
| AGGAGGCC | -0.263 |
| AGCATGTG | 0.179 |
| AATAGGCC | -0.0184 |
| GCCCGATA | -0.181 |
| CGGGCCAC | -0.257 |
| CGGAACCG | -0.249 |
| GCAGCCTA | -0.0663 |
| ATAGGCAT | 0.412 |
| AAGGCTAT | -0.0295 |
| AGTTTTCA | -0.204 |
| CTTACACA | 0.3 |
| AAGCTATA | -0.00123 |
| ACAGAACT | -0.0328 |
| GTTACAAA | 0.223 |

| Sequence | PBM E-score |
| --- | --- |
| AACTGGTG | -0.193 |
| AAAGGAGA | -0.0548 |
| CGAAACTA | -0.136 |
| CCACAACA | -0.0484 |
| GAATCTAA | -0.0012 |
| ACCAGTAG | -0.0459 |
| GGAGACCC | -0.0421 |
| GGCCTGTA | 0.148 |
| GCCAGGAA | 0.124 |
| ATACTTAA | 0.173 |
| CGTGTAAG | 0.38 |
| CGCACCGA | -0.27 |
| CAGTGTAA | 0.225 |
| AAACTTCG | 0.0118 |
| AAGGCAAT | 0.479 |
| CTTTCCTC | 0.0989 |
| GCTATGCA | -0.154 |
| ACTCTACA | 0.174 |
| ATACACAT | 0.3 |
| ACCCATAA | -0.196 |
| GACACTAA | -0.106 |
| GAGGCCCC | -0.242 |
